Active and inactive are the calls of the source.

In assay [1] the test system is Human papillomavirus type 1a protein E7 (residues 44-93). The experiment in a line: HPV1a E7 fragment binders on microarrays, primary screen, biochemical, small-molecule microarray, residues 44-93, 635 nm fluorescence (AID 1108).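 Note: E7 fragment applied at 1 µg/mL in TBST for 1 h at 4 C; score combines spot fluorescence with its signal to noise ratio.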 The conditions noted are these: small-molecule microarray binding, fluorescence 635 nm; higher = more signal.
A short description of assay [2]: modulators of HCV replicon luciferase signal, primary screen, HCV replication inhibitor project, Huh7 cells, luciferase reporter (AID 1109).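 Note: huh7 hepatoma cells harbouring a luciferase neomycin HCV replicon reporter; luciferase luminescence as measure of HCV replicon replication; test concentration not given here.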 The conditions noted are these: 48 h, higher = more signal. In general terms: Replicon systems follow genome replication, usually without infectious particles.
The target in assay [3] is Left-right determination factor 2 (Homo sapiens) (UniProt O00292). Description: LEFTY2 binders on small-molecule microarrays, primary screen, biochemical, small-molecule microarray, 635 nm fluorescence scan (AID 1110). The note with it: LEFTY2 binding, higher = more signal.
The target of assay [4] is Calmodulin-1 (Homo sapiens) (UniProt P0DP23). The experiment in a line: CALM1 binders on microarrays, EGTA buffer, profiling panel, biochemical, small-molecule microarray, Cy5-labelled CALM1 (AID 1111).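 Note: labelled calmodulin applied in Tris saline Tween buffer holding calcium plus EGTA and DTT.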 The conditions noted are these: Cy5-CALM1 binding fluorescence, higher = more signal.
Assay [5] has the same target. Description: calcium-bound CALM1 binders on microarrays, profiling panel, artefact control for SMM control-protein annotation, biochemical, small-molecule microarray, Cy5-labelled CALM1, plus calcium (AID 1112).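 Note: score merges spot fluorescence with signal to noise from triplicate slides.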 The conditions noted are these: Cy5-CALM1 binding fluorescence, higher = more signal.
Assay [6] can be described thus: small-molecule microarray binders of probe aWnt5a, primary screen, biochemical, biotinylated probe, 635/667 nm fluorescence (AID 1113).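 Note: score merges 667 nm fluorescence intensity with signal-to-noise per printed feature.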 The note with it: higher = more signal.
The nature of assay [7]: small-molecule microarray binders of probe aShh, primary screen, biochemical, biotinylated probe, 635/667 nm fluorescence (AID 1114).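 Note: probe is biotin-labelled aShh protein from a stem cell growth factor screen; measures binding of labelled protein to compounds printed on the slide; score merges feature fluorescence at 667 nm with signal-to-noise.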 The note with it: higher = more signal.
The nature of assay [8]: small-molecule microarray binders of probe aNog, primary screen, biochemical, biotinylated probe, 635/667 nm fluorescence (AID 1115).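 Note: probe is biotinylated aNog protein used at 0.15 µg/mL for 1 h at 4 C; z-score combines 667 nm fluorescence of each spot with its signal to noise.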 The note with it: higher = more signal.
The target in assay [9] is Torsin-1A-interacting protein 1 (Homo sapiens) (UniProt Q5JTV8). Description: LAP1 binders from COS7 cell lysate, primary screen, small-molecule microarray, 635/667 nm fluorescence (AID 1116). The conditions noted are these: COS7-hLAP1 lysate binding, 635 nm fluorescence, higher = more signal.
The target in assay [10] is Alpha-bungarotoxin (Bungarus multicinctus) (UniProt P60615). Description: alpha-bungarotoxin binders on microarray, profiling panel, artefact control for SMM control protein annotation, biochemical, small-molecule microarray, Alexa647 label, 635/667 nm fluorescence (AID 1117). The conditions noted are these: alpha-BTX-A647 binding fluorescence, higher = more signal.
The target in the next assay is Albumin (Bos taurus) (UniProt P02769). The experiment in a line: bovine serum albumin binders on microarray, profiling panel, artefact control for SMM control protein annotation, biochemical, small-molecule microarray, Alexa647 label, 635/667 nm fluorescence (AID 1118).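 Note: score merges 667 nm emission intensity and signal-to-noise per printed compound spot.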 The conditions noted are these: BSA-A647 binding, fluorescence 635 nm, higher = more signal.
Assay [11] in a line: small-molecule microarray binders of probe aXIP, primary screen, biochemical, NeuroSMM set, 635/667 nm fluorescence (AID 1119).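 Note: probe is the protein aXip251-270 applied at 1 µg/mL to compound-printed slides; binding of probe to printed compounds measured as 667 nm fluorescence plus signal to noise.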 The conditions noted are these: higher = more signal, called active from +8 up or from −8 down.
Assay [12] is described as follows: small-molecule binders of probe aNOTCH3, primary screen, biochemical, small-molecule microarray, 635/667 nm fluorescence (AID 1120).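 Note: probe is a biotin-tagged antibody raised against NOTCH3 rather than NOTCH3 protein; score merges spot fluorescence near 667 nm with spot signal to noise.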 The conditions noted are these: higher = more signal.
A short description of assay [13]: small-molecule binders of probe aNOTCH2, primary screen, biochemical, small-molecule microarray, 635/667 nm fluorescence (AID 1121).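 Note: score merges feature fluorescence read at 667 nm with its signal to noise.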 The note with it: higher = more signal.
Assay [14] has as its target Carbonic anhydrase 2 (Homo sapiens) (UniProt P00918). The experiment in a line: CAII small-molecule binders, profiling panel, biochemical, small-molecule microarray, Alexa647-labelled CAII (AID 1122). The note with it: CAII-A647 binding fluorescence, higher = more signal.
The nature of assay [15]: COS7 lysate on small-molecule microarray, probe aHis, 635 nm (AID 1123).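 Note: z-score combines 667nm fluorescence intensity with signal-to-noise per printed compound spot.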 The conditions noted are these: COS7 cell lysate, fluorescence, higher = more signal.
A short description of assay [16]: compound binding in COS7 lysate, probe aLAP1, primary screen, cell lysate, small-molecule microarray (AID 1124).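 Note: lysate comes from COS7 cells expressing LAP1 and is applied at 0.3 µg/mL; score merges spot fluorescence near 667 nm with signal-to-noise over triplicate slides.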 The note with it: probe aLAP1, fluorescence, higher = more signal.
Another assay concerns Sam68 (KHDRBS1). The experiment in a line: Sam68 small-molecule binders, primary screen, biochemical, small-molecule microarray, 635 nm fluorescence (AID 1125).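 Note: score merges 667 nm channel intensity with signal to noise over triplicate slides.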 The note with it: small-molecule microarray binding, higher = more signal.
Assay [17] concerns Chordin-like protein 2 (CHRDL2). Description: CHRDL2 small-molecule binders, primary screen, biochemical, small-molecule microarray, 635 nm fluorescence (AID 1126).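 Note: printed compound slides probed with Chrdl2 protein at 4 µg/mL for 1 h at 4 C; score merges 667 nm emission intensity with signal to noise over three replicate slides.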 The note with it: small-molecule microarray binding, fluorescence 635 nm; higher = more signal.
The target of assay [18] is Concanavalin-A (Canavalia ensiformis) (UniProt P02866). Description: ConA small-molecule binders, primary screen, artefact control for SMM control protein annotation, biochemical, small-molecule microarray, Alexa647 label, 635 nm (AID 1127).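 Note: z combines 667 nm emission intensity with signal-to-noise across three replicate slides.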 The conditions noted are these: ConA-A647 binding fluorescence, higher = more signal.
Sequence of Concanavalin-A (Canavalia ensiformis) (P02866 whole entry, looked up): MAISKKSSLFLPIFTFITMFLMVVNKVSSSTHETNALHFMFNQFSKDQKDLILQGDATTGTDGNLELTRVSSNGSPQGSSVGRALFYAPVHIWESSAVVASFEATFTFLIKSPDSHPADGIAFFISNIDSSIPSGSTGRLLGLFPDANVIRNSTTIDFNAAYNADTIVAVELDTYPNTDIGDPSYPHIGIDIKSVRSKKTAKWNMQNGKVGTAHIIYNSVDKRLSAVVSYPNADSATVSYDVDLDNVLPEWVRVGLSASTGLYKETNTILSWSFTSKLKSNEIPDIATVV

Sequence of Left-right determination factor 2 (Homo sapiens) (O00292 whole entry, looked up): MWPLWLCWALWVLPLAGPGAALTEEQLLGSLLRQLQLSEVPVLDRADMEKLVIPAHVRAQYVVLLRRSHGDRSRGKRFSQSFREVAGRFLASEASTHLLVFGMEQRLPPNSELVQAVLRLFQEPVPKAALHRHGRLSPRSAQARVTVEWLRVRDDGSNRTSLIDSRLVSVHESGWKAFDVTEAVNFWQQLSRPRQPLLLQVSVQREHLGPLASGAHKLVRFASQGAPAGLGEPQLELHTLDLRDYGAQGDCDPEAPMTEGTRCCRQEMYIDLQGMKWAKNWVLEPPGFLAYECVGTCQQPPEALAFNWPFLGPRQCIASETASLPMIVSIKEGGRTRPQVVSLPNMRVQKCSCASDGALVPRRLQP
Sequence of Alpha-bungarotoxin (Bungarus multicinctus) (P60615 whole entry, looked up): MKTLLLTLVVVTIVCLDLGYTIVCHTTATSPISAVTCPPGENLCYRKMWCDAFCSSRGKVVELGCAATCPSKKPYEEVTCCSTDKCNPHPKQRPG
Sequence of Albumin (Bos taurus) (P02769 whole entry, looked up): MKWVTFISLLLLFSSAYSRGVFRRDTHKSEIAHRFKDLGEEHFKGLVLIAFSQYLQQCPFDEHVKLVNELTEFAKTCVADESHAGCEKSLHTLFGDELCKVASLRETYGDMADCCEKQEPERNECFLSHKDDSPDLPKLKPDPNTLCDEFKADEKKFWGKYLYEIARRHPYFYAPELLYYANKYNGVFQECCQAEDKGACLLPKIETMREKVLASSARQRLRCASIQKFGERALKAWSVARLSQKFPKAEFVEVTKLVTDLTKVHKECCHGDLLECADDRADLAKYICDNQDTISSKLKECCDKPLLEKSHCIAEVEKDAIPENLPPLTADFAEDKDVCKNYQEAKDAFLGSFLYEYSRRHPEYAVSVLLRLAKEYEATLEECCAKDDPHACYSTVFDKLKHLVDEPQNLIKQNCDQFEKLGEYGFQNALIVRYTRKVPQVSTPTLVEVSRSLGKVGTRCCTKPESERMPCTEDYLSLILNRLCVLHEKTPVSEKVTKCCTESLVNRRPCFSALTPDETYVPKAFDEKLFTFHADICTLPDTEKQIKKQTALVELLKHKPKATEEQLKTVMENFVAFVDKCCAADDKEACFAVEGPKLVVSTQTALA
Sequence of Torsin-1A-interacting protein 1 (Homo sapiens) (Q5JTV8 whole entry, looked up): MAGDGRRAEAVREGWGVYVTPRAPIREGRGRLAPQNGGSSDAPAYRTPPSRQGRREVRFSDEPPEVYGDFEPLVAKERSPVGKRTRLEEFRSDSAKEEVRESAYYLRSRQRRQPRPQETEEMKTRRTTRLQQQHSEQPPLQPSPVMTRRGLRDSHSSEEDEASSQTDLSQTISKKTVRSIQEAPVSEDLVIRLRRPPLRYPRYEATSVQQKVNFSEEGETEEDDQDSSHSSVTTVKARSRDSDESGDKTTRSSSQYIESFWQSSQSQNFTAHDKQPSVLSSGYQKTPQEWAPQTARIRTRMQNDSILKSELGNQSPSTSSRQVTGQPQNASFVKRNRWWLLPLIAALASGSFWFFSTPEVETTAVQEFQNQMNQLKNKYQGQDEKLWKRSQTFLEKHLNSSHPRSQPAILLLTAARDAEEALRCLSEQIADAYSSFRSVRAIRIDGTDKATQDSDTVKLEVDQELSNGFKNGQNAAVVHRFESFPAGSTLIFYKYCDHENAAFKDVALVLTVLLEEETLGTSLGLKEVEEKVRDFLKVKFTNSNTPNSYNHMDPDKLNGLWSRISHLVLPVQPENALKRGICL

Consider `CN(C)CCCCCCNC(=O)[C@@H]1C[C@@H]2C(=O)NCC(=O)N2[C@@H]1c1cccc(OCCO)c1`, for which the composite z-score was 1.12 in assay [1]; 1.36 in assay [3]; 0.138 in assay [4]; -0.708 in [5]; -0.0222 in assay [6]; 0.0948 in assay [7]. Further, the composite z-score was 0.107 in assay [8]; 1.88 in assay [9]; -0.0783 in [10]; -0.615 with Albumin (Bos taurus); 0.113 in [12]; -0.0519 in assay [13]. In addition, the composite z-score was 0.63 in [14]; 2.54 in assay [15]; 0.212 in assay [16]; 1.3 in the assay with Sam68 (KHDRBS1); 1.35 in assay [17]; 1.22 in [18]. In addition, the z-score in assay [2] was -0.358. The composite Z-score in assay [11] is 1.04 (inactive).
As to `Cc1ccc(N2C(=O)c3ccccc3[C@@H](C(=O)NCC(C)C)[C@@H]2c2ccc(CO)cc2)nc1`, the composite z-score in [1] was -0.369; in assay [3] it was -1.31; in [4], -0.617; in assay [5], -0.259; in assay [6], -0.176; in assay [7], -0.0709. For the same compound, the composite z-score was -0.518 in assay [8]; 0.219 in assay [9]; -0.688 in [10]; -0.795 with Albumin (Bos taurus); -0.465 in assay [12]; -0.166 in assay [13]. Further, the composite z-score in assay [14] is 0.806; in assay [15] it was 0.121; in assay [16], 0.474; in the assay with Sam68 (KHDRBS1), -0.205; in assay [17], -0.323; in assay [18], -0.418. For the same compound, the z-score in [2] is -0.216. Further, in [11], the composite Z-score was -0.204 (inactive).
Consider `CN(C)CCCCCCNC(=O)[C@@H]1C[C@@H]2C(=O)N[C@@H](Cc3ccccc3)C(=O)N2[C@@H]1c1cccc(OCCO)c1`, for which the composite z-score in assay [1] is 1.39; in assay [3] it was 0.637; in assay [4], -0.345; in assay [5] it was -0.287; in assay [6] it was -0.0472; in assay [7], 0.0756. Besides, the composite z-score in assay [8] is 0.109; in assay [9], 1.93; in [10] it was 2.64; with Albumin (Bos taurus), -0.0152; in assay [12], 0.0715; in [13], -0.0793. In addition, the composite z-score amounted to 0.784 in assay [14]; 2.51 in assay [15]; 0.142 in [16]; 1.31 in the assay on Sam68 (KHDRBS1); 0.711 in [17]; 1.11 in assay [18]. In [2], this compound returned a z-score of 1.73. The composite Z-score in assay [11] was 0.816 (inactive).
As to `CC(C)(C)OC(=O)CC[C@]1(C(=O)NCC(O)CO)N=C(c2ccc(OCCCO)cc2)O[C@H]1c1ccccc1CN=[N+]=[N-]` (stereo not given in full), the composite z-score was 0.29 in assay [1]; -0.167 in [3]; 2.52 in assay [4]; 0.909 in assay [5]; 0.25 in [6]; 0.541 in assay [7]. Besides, the composite z-score was -0.524 in assay [8]; 3.82 in assay [9]; 2.42 in [10]; 0.906 with Albumin (Bos taurus); 0.883 in assay [12]; 0.382 in assay [13]. For the same compound, the composite z-score in assay [14] was determined as 0.747; in assay [15], 2.82; in assay [16], 1.58; with Sam68 (KHDRBS1), 1.16; in [17] it was 0.0916; in [18], 1. The z-score in assay [2] is 1.15. The composite Z-score in assay [11] is 1.27 (inactive).
On to `O=C1c2ccccc2[C@@]2(Cc3ccccc3N(Cc3ccccc3)C2=O)[C@H](c2ccc(CO)cc2)N1Cc1ccccc1C(F)(F)F`, for which the composite z-score was -0.648 in [1]; -1.3 in assay [3]; -0.457 in [4]; -0.176 in assay [5]; -0.157 in assay [6]; 0.0684 in assay [7]. For the same compound, the composite z-score was 0.549 in [8]; 0.0154 in [9]; -0.32 in [10]; 0.811 with Albumin (Bos taurus); -0.128 in assay [12]; -0.0705 in [13]. For the same compound, the composite z-score was 0.781 in assay [14]; 1.04 in assay [15]; -0.381 in assay [16]; -1.31 in the assay on Sam68 (KHDRBS1); -1.5 in [17]; -0.486 in assay [18]. The compound also returned a z-score in assay [2] of -0.353. Further, in assay [11], the composite Z-score was -0.372 (inactive).
As to `Cc1ccc(S(=O)(=O)N2CC(C(=O)O)=CCC2c2ccccc2)cc1` (stereo not given), the composite z-score in assay [1] is 0.467; in assay [3] it was -1.58; in assay [4], 0.0207; in assay [5], 0.52; in [6], 0.173; in assay [7], 0.0639. For the same compound, the composite z-score in assay [8] is -0.468; in assay [9] it was 0.505; in assay [10], 0.277; with Albumin (Bos taurus), 0.465; in assay [12], -0.287; in [13], -0.106. Further, the composite z-score in [14] was 0.881; in [15], 1.21; in [16] it was 0.671; in the assay on Sam68 (KHDRBS1) it was 0.503; in assay [17], -1.74; in [18] it was 0.0782. Further, in [2], the z-score was -0.212. Further, the composite Z-score in [11] was 0.0578 (inactive).

These data come from PubChem BioAssay.
